Bioassay records: PubChem BioAssay, Broad Institute
The full list was thinned out, with hits kept by preference.
IDE exosite inh: exo-site inhibitors of human insulin-degrading enzyme; P14735; purified IDE, FL-6b probe fluorescence polarization; active compounds read low; z-score at 20 µM; hit rate 6.3% among 17,000; AID 1259349;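 active = z-score of -3 or lower, meaning strong loss of probe binding signal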;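 note: His-tagged human IDE residues 42-1019 made in E. coli with 30 nM FL-6b probe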
Target sequence (P14735 42-1019 limits assumed): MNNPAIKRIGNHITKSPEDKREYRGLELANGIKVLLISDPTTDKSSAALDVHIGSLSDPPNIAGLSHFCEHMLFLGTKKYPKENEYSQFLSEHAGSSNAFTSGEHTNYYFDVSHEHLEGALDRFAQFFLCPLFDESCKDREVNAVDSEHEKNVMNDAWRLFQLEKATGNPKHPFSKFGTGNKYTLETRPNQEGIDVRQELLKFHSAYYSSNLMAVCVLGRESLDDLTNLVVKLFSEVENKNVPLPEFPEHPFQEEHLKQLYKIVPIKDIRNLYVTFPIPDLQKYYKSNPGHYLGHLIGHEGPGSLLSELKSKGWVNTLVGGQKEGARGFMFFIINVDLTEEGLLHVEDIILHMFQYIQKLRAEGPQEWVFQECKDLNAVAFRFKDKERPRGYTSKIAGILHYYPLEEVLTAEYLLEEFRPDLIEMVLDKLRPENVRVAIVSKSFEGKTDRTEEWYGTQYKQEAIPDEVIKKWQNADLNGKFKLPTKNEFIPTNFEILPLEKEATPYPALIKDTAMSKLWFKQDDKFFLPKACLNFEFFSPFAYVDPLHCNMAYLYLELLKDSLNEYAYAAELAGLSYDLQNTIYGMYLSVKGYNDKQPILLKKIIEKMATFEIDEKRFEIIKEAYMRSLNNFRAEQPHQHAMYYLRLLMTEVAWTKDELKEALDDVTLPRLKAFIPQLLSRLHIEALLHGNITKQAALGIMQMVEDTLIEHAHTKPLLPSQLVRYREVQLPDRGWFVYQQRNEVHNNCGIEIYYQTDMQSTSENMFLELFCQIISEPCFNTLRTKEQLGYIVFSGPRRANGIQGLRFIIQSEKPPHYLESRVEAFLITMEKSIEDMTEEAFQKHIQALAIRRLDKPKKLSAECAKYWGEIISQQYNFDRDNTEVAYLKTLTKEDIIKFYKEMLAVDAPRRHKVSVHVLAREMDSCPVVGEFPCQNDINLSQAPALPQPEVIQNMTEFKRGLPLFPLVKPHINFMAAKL
Of the large screens only hits and unclear results are named; the others gave an inactive call; ! = not active in a repeat.

CCC(=O)N1CCCCN2[C@H](C1)[C@H](c1ccc(C#CCOC)cc1)[C@@H]2CO	none
COC(=O)c1ccc(CN2CC(=O)N3[C@H](CO)[C@@H](c4ccc(-c5ccccc5)cc4)[C@H]3C2)cc1	none
COCC(=O)N1CC(=O)N2[C@H](C1)[C@@H](c1ccc(-c3ccccc3C)cc1)[C@@H]2CO	IDE exosite inh -14
O=C(Nc1ccccc1F)N1[C@@H]2CNC[C@H]1C2c1ccc(-c2ccncc2)cc1 (some centres not stated)	none
COc1cccc(CN2[C@@H]3CNC[C@H]2C3c2ccc(-c3cccnc3)cc2)c1 (some centres not stated)	none
COc1cccc(-c2ccc(C3[C@H]4CNC[C@@H]3N4C(=O)Nc3cc(F)ccc3F)cc2)c1 (some centres not stated)	none
O=C(C[C@H]1CC[C@H]2[C@@H](COC[C@H](O)CN2CCC(F)(F)F)O1)NCC1CC1	none
Cc1ccccc1-c1ccc([C@@H]2[C@H](CO)N3C(=O)CN(C(=O)c4cccnc4)C[C@@H]23)cc1	IDE exosite inh -7.2
C/C=C/c1ccc([C@H]2[C@H]3CN(C(=O)Nc4ccc(OC)cc4)CC(=O)N3[C@H]2CO)cc1	IDE exosite inh -5.09
OC[C@@H]1[C@H](c2ccc(-c3ccccc3F)cc2)[C@@H]2CN(Cc3ccncc3)CCCCN12	none
COc1ccc(NC(=O)N2C[C@H](O)COC[C@H]3O[C@H](CC(=O)N4CCCCC4)CC[C@@H]32)cc1	none
COc1cccc(-c2ccc([C@@H]3[C@H]4CN(C(=O)NC(C)C)CC(=O)N4[C@H]3CO)cc2)c1	IDE exosite inh -11.8
OC[C@@H]1[C@@H](c2ccc(-c3ccccc3F)cc2)[C@@H]2CN(Cc3ccncc3)CCCCN12	none
COc1cccc(-c2ccc([C@H]3[C@H](CO)N4C(=O)CN(C(=O)c5ccncc5)C[C@@H]34)cc2)c1	IDE exosite inh -4.63
CCCC#Cc1ccc([C@@H]2[C@@H](CO)N3CCCCN(S(=O)(=O)CC)C[C@@H]23)cc1	none
C[C@H]1CN([C@@H](C)CO)C(=O)CCCn2nncc2CO[C@@H]1CN(C)C(=O)Nc1cccc(Oc2ccccn2)c1	none
O=C(Nc1ccccc1F)N1CC(=O)N2[C@H](CO)[C@H](c3ccc(-c4ccc(F)cc4)cc3)[C@@H]2C1	none
N#C[C@@H]1[C@@H](c2ccc(C#Cc3ccccc3F)cc2)[C@H](CO)N1C(=O)C1CCC1	none
CC(C)C#Cc1ccc([C@H]2[C@H](CO)N3C(=O)CN(C(=O)c4ccccn4)C[C@@H]23)cc1	none
C/C=C/c1ccc([C@H]2[C@@H](CO)N3C(=O)CN(Cc4ccc(C)cc4)C[C@H]23)cc1	none
O=C(c1cccnc1)N1CC(=O)N2[C@H](CO)[C@H](c3ccc(-c4ccc(F)cc4)cc3)[C@H]2C1	none
CCC(=O)N1CC(=O)N2[C@H](C1)[C@H](c1ccc(-c3ccccc3F)cc1)[C@@H]2CO	IDE exosite inh -3.5
Cn1cnc(S(=O)(=O)N2[C@@H]3CNC[C@H]2C3c2ccc(-c3cccnc3)cc2)c1 (some centres not stated)	none
O=C(Nc1ccccc1Cl)N1[C@@H]2CNC[C@H]1C2c1ccc(-c2ccccc2)cc1 (some centres not stated)	none
COc1cccc(C#Cc2ccc([C@@H]3[C@H]4CN(C(=O)c5ccncc5)CC(=O)N4[C@H]3CO)cc2)c1	none
C/C=C/c1ccc([C@H]2[C@H](CO)N3C(=O)CN(C(=O)c4cnccn4)C[C@@H]23)cc1	none
N#C[C@@H]1[C@@H](c2ccc(C3=CCCC3)cc2)[C@@H](CO)N1C(=O)c1cccc(F)c1	none
O=C(c1ccccc1)N1CC(=O)N2[C@H](C1)[C@@H](c1ccc(C#CC3CC3)cc1)[C@@H]2CO	none
COCCNC(=O)c1cc2c(c(-c3cccc(C4=CCCCC4)c3)n1)[C@H](CCO)N([S@@](=O)C(C)(C)C)C2	none
C/C=C/c1ccc([C@@H]2[C@H](CO)N3C(=O)CN(Cc4ccc(C(=O)OC)cc4)C[C@@H]23)cc1	none
COc1ccc(NC(=O)N(C)C[C@H]2OCCCC[C@H](C)Oc3ccc(NC(=O)c4ccncc4)cc3C(=O)N([C@@H](C)CO)C[C@@H]2C)cc1	none
O=C(Nc1ccc(F)cc1)N1CC(=O)N2[C@H](CO)[C@@H](c3ccc(C#Cc4ccccc4)cc3)[C@H]2C1	none
O=C(c1ccncc1)N1CC(=O)N2[C@H](CO)[C@@H](c3ccc(-c4ccccc4)cc3)[C@H]2C1	none
CCS(=O)(=O)N1CCCCN2[C@H](CO)[C@H](c3ccc(C#Cc4ccccn4)cc3)[C@@H]2C1	none
COCC(=O)N1CCCCN2[C@H](CO)[C@H](c3ccc(-c4ccc(OC)cc4)cc3)[C@@H]2C1	none
CO[C@H]1CN(C)C(=O)c2ccc(NS(=O)(=O)c3ccc(C)cc3)cc2OC[C@H](C)N(C)C[C@@H]1C	none
N#C[C@@H]1[C@H](c2ccc(C#Cc3ccccc3F)cc2)[C@H](CO)N1C(=O)C1CCOCC1	IDE exosite inh -6.4
Cc1cccc(-c2ccc([C@H]3[C@@H](CO)N4C(=O)CN(C(=O)NC5CCCCC5)C[C@@H]34)cc2)c1	IDE exosite inh -10
COc1ccccc1S(=O)(=O)N1C[C@@H]2N[C@H](C1)C2c1ccc(-c2ccc(F)cc2)cc1 (some centres not stated)	none
O=C(Nc1cccc(F)c1)N1CC(=O)N2[C@@H](CO)[C@H](c3ccc(-c4ccccc4F)cc3)[C@@H]2C1	none
C/C=C/c1ccc([C@H]2[C@@H](CO)N3CCCCN(C(=O)C4CCCC4)C[C@@H]23)cc1	none
CCCNC(=O)N1C[C@H](C)[C@H](OC)CN(C)C(=O)c2ccc(NC(=O)CC)cc2OC[C@H]1C	none
CCC(=O)N1CC(=O)N2[C@H](CO)[C@H](c3ccc(C#Cc4cccnc4)cc3)[C@H]2C1	none
C[C@H](CO)N1C[C@H](C)[C@H](CN(C)C(=O)c2ccncc2)OCCCC[C@H](C)Oc2ccc(NC(=O)CCC(F)(F)F)cc2C1=O	none
CCCNC(=O)N1CC(=O)N2[C@H](C1)[C@@H](c1ccc(-c3cccc(C)c3)cc1)[C@@H]2CO	IDE exosite inh -15
COCC(=O)NC[C@H]1[C@H](c2ccc(C3=CCCC3)cc2)[C@@H](CO)N1C(C)=O	none
N#C[C@H]1[C@@H](c2ccc(C3=CCCC3)cc2)[C@H](CO)N1C(=O)c1cccc(F)c1	none
CCCNC(=O)N1CC(=O)N2[C@H](CO)[C@H](c3ccc(-c4ccncc4)cc3)[C@@H]2C1	none
N#C[C@@H]1[C@@H](c2ccc(C#Cc3ccccc3F)cc2)[C@@H](CO)N1C(=O)C1CCC1	none
Cc1cccc(S(=O)(=O)N2C[C@@H]3N[C@H](C2)C3c2ccc(-c3ccccc3C)cc2)c1 (some centres not stated)	IDE exosite inh -6.6!
CC(C)CC#Cc1ccc([C@@H]2[C@@H](CO)N3C(=O)CN(C(=O)c4ccc5c(c4)OCO5)C[C@@H]23)cc1	none
N#C[C@H]1[C@H](c2ccccc2C2=CCCCC2)[C@@H](CO)N1C(=O)c1cccc(F)c1	none
O=C(CC1CC1)N1CC(=O)N2[C@H](C1)[C@@H](c1ccc(C#Cc3cccc(F)c3)cc1)[C@@H]2CO	none
CC(C)NC(=O)N1CC(=O)N2[C@H](CO)[C@@H](c3ccc(C#CCN(C)C)cc3)[C@@H]2C1	none
CCC(=O)N1CCCCN2[C@H](CO)[C@H](c3ccc(C#CCOC)cc3)[C@@H]2C1	none
N#C[C@H]1[C@H](c2ccc(-c3cccc(F)c3)cc2)[C@H](CO)N1C(=O)c1cccnc1	IDE exosite inh -6
CO[C@H]1CN(C)C(=O)c2cc(NC(=O)c3ccc(F)cc3)ccc2OC[C@@H](C)N(C(=O)CC2CC2)C[C@H]1C	none
COc1ccccc1NC(=O)N1CCCCN2[C@@H](CO)[C@H](c3ccc(-c4cccc(C)c4)cc3)[C@@H]2C1	none
COCC(=O)N1C[C@H](C)[C@H](OC)CN(C)C(=O)c2ccc(NC(=O)Nc3cccc(F)c3)cc2OC[C@@H]1C	none
O=C(C1CCC1)N1CC2(C1)[C@H](c1ccccc1)[C@@H](CO)N2Cc1nccs1	none
